Test systems include DU-145 prostate; K-562 leukemia; MALME-3M melanoma; MDA-MB-231 breast; RXF 393 renal; SF-268 CNS; SF-295 CNS; SF-539 CNS; UACC-257 melanoma; M14 melanoma.
Holding throughout (assay): NCI-60 one-dose screen, 48 h (100 = growth as untreated, 0 = no growth, -100 = all killed)
What all share (settings): 10 µM unless noted

Growth data for 13 compounds are collected here from PubChem BioAssay (NCI).

The panel holds about 83,000 compounds, 20% with a hit somewhere; the sample as a whole holds those more often.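 Treatment: one concentration, 48 hours, 96-well format. Scoring: percent growth, with anything below 10 considered active.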 Unmarked numbers belong to inactive results. Active and inactive are the calls of the source.

For the compound `O=C1c2cccc3cccc(c23)C(=O)N1CCCCCN1CCN(CCCCCOc2ccc(-c3nc4ccc(N5CCOCC5)cc4[nH]3)cc2)CC1`, the growth was 97.4% with DU-145 prostate; 19.6% in the assay on K-562 leukemia; 82.6% with MALME-3M melanoma; 108% with MDA-MB-231 breast; -11.5% (active) with RXF 393 renal; 136% in the assay with SF-268 CNS. Further, the growth with SF-295 CNS is 16.3%; in the assay with SF-539 CNS, 54.4%; in the assay on UACC-257 melanoma, 56.3%; in the assay with M14 melanoma, 50.6%.

For the compound `CC(C)(C)c1cc(/C=N\NC(=O)/C=C/C=C/c2ccc3c(c2)OCO3)c(O)c(C(C)(C)C)c1`, the growth with DU-145 prostate was 56%; in the assay with K-562 leukemia, 59.9%; in the assay on MALME-3M melanoma, 71.3%; with MDA-MB-231 breast, 79%; in the assay with RXF 393 renal it was 94.6%; in the assay with SF-268 CNS it was 67.4%. The growth with SF-295 CNS was 92.9%; with SF-539 CNS, 87.5%; in the assay with UACC-257 melanoma, 88%; with M14 melanoma, 73.3%.

Regarding `O=C1/C(=C/N2N=C(c3ccc4ccccc4c3)CC2c2ccccc2O)SC(=S)N1c1cccnc1` (stereo not given), the growth was 24.8% in the assay with DU-145 prostate; 10.9% in the assay on K-562 leukemia; 79.5% in the assay on MALME-3M melanoma; 53% with MDA-MB-231 breast; -8.6% (active) in the assay on RXF 393 renal; 31.9% with SF-268 CNS. For the same compound, the growth was 10.5% in the assay on SF-295 CNS, -26.2% (active) in the assay with SF-539 CNS, 69.1% in the assay with UACC-257 melanoma and 7.17% (active) with M14 melanoma.

With `CCN(CC)c1ccc(/C=N\NC(=O)/C=C/C=C/c2ccc3c(c2)OCO3)c(O)c1`, the growth in the assay on DU-145 prostate is 53.2%; in the assay with K-562 leukemia, 17.6%; in the assay on MALME-3M melanoma it was 56.5%; in the assay with MDA-MB-231 breast, 43.2%; in the assay with RXF 393 renal it was 72.6%; with SF-268 CNS, 33.7%. In addition, the growth was 41.7% with SF-295 CNS, 22.7% with SF-539 CNS, 24.2% in the assay with UACC-257 melanoma and 36.4% in the assay with M14 melanoma.

On to `O=C(/C=C/c1ccccc1)c1ccc(O)c(CN2CCN(c3cc4c(cc3F)c(=O)c(C(=O)O)cn4C3CC3)CC2)c1`, for which the growth is 31.3% in the assay with DU-145 prostate; 16.7% with K-562 leukemia; 18.9% in the assay on MALME-3M melanoma; 33.3% with MDA-MB-231 breast; 17.4% in the assay on RXF 393 renal; 28.1% with SF-268 CNS. In addition, the growth in the assay with SF-295 CNS was 4.62% (active); with SF-539 CNS, 10.3%; with UACC-257 melanoma, 31.7%; in the assay with M14 melanoma, 27.9%.

For `CC(=O)Nc1ccc(-n2c(O)c(/C=N/NC(=O)Cc3ccccc3Nc3c(Cl)cccc3Cl)sc2=S)cc1`, the growth with DU-145 prostate was 105%; with K-562 leukemia it was 94.6%; in the assay on MALME-3M melanoma it was 108%; in the assay on MDA-MB-231 breast, 107%; with RXF 393 renal it was 105%; in the assay with SF-268 CNS, 94.4%. For the same compound, the growth is 99.4% in the assay on SF-295 CNS, 98.4% in the assay with SF-539 CNS, 103% with UACC-257 melanoma and 103% with M14 melanoma.

For `O=C1c2ccccc2C(=O)c2c(N=Nc3[nH]c(=S)[nH]c3O)cccc21`, the growth was 16.3% with DU-145 prostate; 9.57% (active) with K-562 leukemia; 45.4% in the assay with MALME-3M melanoma; 40.3% with MDA-MB-231 breast; -22.4% (active) in the assay on RXF 393 renal; 32.1% in the assay on SF-268 CNS. Further, the growth was 7.45% (active) in the assay on SF-295 CNS, -32.3% (active) with SF-539 CNS, 56.9% in the assay on UACC-257 melanoma and -15.8% (active) in the assay on M14 melanoma.

For the compound `N#Cc1c(-c2ccc(Cl)cc2)nc(N/N=C/c2cccc(Br)c2)nc1N1CCOCC1`, the growth was 59.3% with DU-145 prostate; 12.6% with K-562 leukemia; 133% in the assay with MALME-3M melanoma; 103% in the assay with MDA-MB-231 breast; 56.2% with RXF 393 renal; 89.2% in the assay with SF-268 CNS. In addition, the growth in the assay on SF-295 CNS is 91.5%; with SF-539 CNS, 78.8%; in the assay with UACC-257 melanoma, 71.6%; in the assay with M14 melanoma, 62.4%.

With `CSc1ccc(-c2n[nH]nc2-c2cc3ccccc3s2)cc1`, the growth in the assay on DU-145 prostate was 74.3%; in the assay on K-562 leukemia, 15.1%; in the assay with MALME-3M melanoma, 69.4%; in the assay with MDA-MB-231 breast it was 41.5%; with RXF 393 renal it was 75.5%; in the assay with SF-268 CNS, 54.3%. Further, the growth with SF-295 CNS is 49.9%; with SF-539 CNS, 50.2%; in the assay with UACC-257 melanoma, 58.4%; with M14 melanoma, 16%.

In the case of `Cc1nc2ccccc2n1C(=O)C[C@@H]1NC(=S)NC1=O`, the growth in the assay with DU-145 prostate is 109%; with K-562 leukemia, 107%; in the assay on MALME-3M melanoma, 83.8%; in the assay with MDA-MB-231 breast it was 95.8%; with RXF 393 renal, 108%; with SF-268 CNS it was 95.1%. Also, the growth was 98.4% in the assay on SF-295 CNS, 98.6% with SF-539 CNS, 86.9% with UACC-257 melanoma and 89.3% in the assay on M14 melanoma.

As to `C=C1c2nc3ccccc3n2C=C(c2ccc(OC)cc2)N1Cc1ccccc1`, the growth is 103% in the assay on DU-145 prostate; 73.5% in the assay with K-562 leukemia; 109% in the assay on MALME-3M melanoma; 100% in the assay on MDA-MB-231 breast; 101% in the assay on RXF 393 renal; 89.2% with SF-268 CNS. For the same compound, the growth is 103% in the assay on SF-295 CNS, 115% in the assay with SF-539 CNS, 97.1% in the assay with UACC-257 melanoma and 98.1% with M14 melanoma.

For the compound `Cn1cc(-c2nonc2-c2c[nH]c3ccccc23)c2cccnc21`, the growth was 67.7% with DU-145 prostate; 12.7% in the assay on K-562 leukemia; 50.5% in the assay with MALME-3M melanoma; 59.6% in the assay on MDA-MB-231 breast; 36.1% in the assay with RXF 393 renal; 56.5% with SF-268 CNS. Moreover, the growth in the assay with SF-295 CNS was 51.4%; in the assay with SF-539 CNS it was 41.9%; in the assay on UACC-257 melanoma, 55%; in the assay with M14 melanoma, 21.2%.

`COc1cccc(-c2nc3sccn3c2-c2ccnc(NCCCNS(=O)(=O)c3cccc(F)c3)c2)c1`: the growth with DU-145 prostate is 31.9%; with K-562 leukemia, 11.4%; in the assay on MALME-3M melanoma, 28.1%; with MDA-MB-231 breast, 65.4%; in the assay with RXF 393 renal it was 66.7%; in the assay with SF-268 CNS it was 40.9%. Further, the growth was 9.57% (active) in the assay on SF-295 CNS, 70% in the assay with SF-539 CNS, 20.6% with UACC-257 melanoma and 10.9% in the assay with M14 melanoma.
